Experimental data as given in ChEMBL document CHEMBL3433997, “St. Jude Leishmania screening dataset” (2016).

biological target: Glucose transporter (Leishmania mexicana) (UniProt O61059); test: ST_JUDE_LEISH: Cytotoxicity at 2uM final concentration against transgenic Leishmania Mexicana promastigotes LmGT2 that are glucose transport deficient and complemented with the L. Mexicana glucose transporter 2. Activity is measured by DNA content using SYBR green in vitro; type: functional

Compared with CS(=O)(=O)c1ccc2c(c1)CCN(CCC1CCC(NC(=O)C(=Cc3cccc(C#N)c3)c3ccc(-c4ccccc4)cc3)CC1)CC2 (centres undefined), O=C(NC1CCN(CCN2CCC(c3ccccc3C(F)(F)F)CC2)CC1)c1ccc(-c2ccc(Cl)cc2)cc1 is higher in inhibition: 1.15% for the first, 1.57% for the second.

Going from Nc1ncc(-c2cc3ccccc3o2)c(N)n1 to CC1(C)NC(N)=NC(=N)N1OCCOc1ccc2ccccc2c1, the inhibition rises from -0.11% to 1.3%.

First: N=c1n(CCN2CCCC2)c2ccccc2n1CC(O)c1ccc(Cl)c(Cl)c1 (centres undefined)
Second: CN1CCC[C@H]1COc1ccc(CN2CC[C@H](NC(=O)c3ccc(Cl)c(Cl)c3)C2)cc1Br
The inhibition of the first is higher: 9.08% for the first, 1.89% for the second.

Going from CC(=O)Nc1ccc(CN(Cc2ccc(C)cc2)Cc2cccc(Oc3ccccc3)c2)cc1 to COc1ccc(CNCc2ccc(-c3cccc(-c4nc5ccccc5[nH]4)c3)cc2)cc1, the inhibition falls from 2.62% to 2.14%.

Going from N#Cc1cccc(NC(=O)C2=C(CCc3ccc4c(c3)OCO4)NC(=O)NC2c2cccc(C#N)c2)c1 (centres undefined) to COc1ccccc1N1CCN(CCCCNC(=O)c2ccc(NC(=O)c3cc4ccccc4o3)cc2)CC1, the inhibition rises from -0.7% to 0.06%.

Compared with Cc1ccc2ccncc2c1N, COc1ccc2[nH]ccc(=NN=Cc3cccnc3)c2c1 is lower in inhibition: 6.36% for the first, 1.2% for the second.

Going from CCN(CC)C(=S)N/N=C1/C(=O)Nc2c(C)cccc21 to CC1(C)NC(N)=NC(=N)N1OCCCOc1cc(Cl)ccc1Cl, the inhibition rises from 1.52% to 13.6%.

Compared with O=C(Nc1ccc(S(=O)(=O)N2CCCCC2)cc1)c1cc(-c2ccccc2O)n[nH]1, O=C(Nc1ccc(C(F)(F)F)cc1)c1cccc(S(=O)(=O)NCC2CCCN(CC3CCCCC3)C2)c1 (centres undefined) is lower in inhibition: 10.8% for the first, 0.02% for the second.

Compared with CC(C)(C)SC1SC(SC(C)(C)C)C(OC(=O)c2ccccc2)C(OC(=O)c2ccccc2)C1OC(=O)c1ccccc1 (centres undefined), O=C(NC1CCN(Cc2ccccc2)CC1)c1ccc(CNC2CCN(Cc3ccccc3)CC2)cc1 is higher in inhibition: -0.49% for the first, 4.42% for the second.

Going from O=C(Nc1cccc(Cl)c1)OC1CCCN2CCCCC12 (centres undefined) to O=C(NC1CC1)c1ccc(N2CCC(Oc3ccc(F)cc3)CC2)nc1, the inhibition falls from 9.42% to 1.42%.

First: CN1CCC(N(Cc2ccc(-c3ccc(C(F)(F)F)cc3)cc2)C(=O)Cn2c(SCc3cccc(F)c3F)cc(=O)c3c2CCC3)CC1
Second: CCN1CCC(N(Cc2ccc(-c3ccc(C(F)(F)F)cc3)cc2)C(=O)Cn2c(SCc3ccc(F)cc3)nc(=O)c3c2CCC3)CC1
The inhibition of the first is higher: 1.56% for the first, -2.05% for the second.

First: COc1cc(NC2=NS(=O)(=O)c3cc(Cl)ccc3N2C)cc(OC)c1OC
Second: COc1cc2c(cc1OC)C(C(=O)c1ccccc1)=NCC2
The inhibition of the first is higher: 7.53% for the first, 2.28% for the second.

Going from CCNc1cc(C(=O)N[C@@H](Cc2ccccc2)[C@H](O)CNCCCc2ccc(OC)cc2)cc(N2CCCC2=O)c1 to CCc1cn2c3c(cc(C(=O)N[C@@H](Cc4ccccc4)[C@H](O)CNCc4ccccc4C)cc13)N(C)S(=O)(=O)CC2, the inhibition rises from 1.05% to 1.96%.

Compared with Cc1ccc(NC(=O)N2CCN(CCCCCNC(=O)/C=C/c3ccc(Cl)c(Cl)c3)CC2)cc1C, O=C(/C=C/c1ccc(Cl)c(Cl)c1)N1CCC(CN2CCC(c3c[nH]c4ccncc34)CC2)CC1 is lower in inhibition: 6.33% for the first, 5.44% for the second.

Going from Nc1cccc(CNCc2ccc(-c3cccc(-c4nc5ccccc5[nH]4)c3)cc2)c1 to COc1ccc(-c2cccc(CNC3CCN(C)CC3)c2)cc1S(=O)(=O)NCc1ccccc1, the inhibition rises from -0.54% to 4.42%.

Going from CC(C)(C)NCCN(Cc1ccc(-c2ccc(C(F)(F)F)cc2)cc1)C(=O)Cn1c(SCc2ccc(F)cc2)nc(=O)c2c1CCC2 to CCN(CC)CCN(Cc1ccc(-c2ccc(C(F)(F)F)cc2)cc1)C(=O)Cn1nc(-c2ccc(C(F)(F)F)cc2)ccc1=O, the inhibition rises from 1.74% to 2.83%.

Going from CC1(C)N=C(N)N=C(N)N1c1ccc(Oc2ccc(Cl)cc2)c(Cl)c1 to COc1cccc(CNc2noc(-c3c(-c4ccccc4)noc3C)n2)c1OC, the inhibition rises from 2.05% to 2.76%.

Going from N=C(N)NC(=O)Nc1cc(Br)c(Br)c(Br)c1 to CCCCCCCCc1c(C)nc(C)c(Br)c1O, the inhibition falls from 1.74% to -0.12%.

First: COc1ccc2nccc([C@@H](O)CN3CCC(NCCNc4ccccn4)CC3)c2c1
Second: CC(C)(C)C(Cn1ccnc1)NCc1c[nH]nc1-c1ccc(-c2ccccc2)cc1 (centres undefined)
The inhibition of the first is lower: 6.24% for the first, 11.5% for the second.

O=C(Cc1ccccc1)NC(Nc1ccc([N+](=O)[O-])cc1)C(Cl)(Cl)Cl (centres undefined) was tested, and the inhibition was 0.18%.
